Screens (PubChem)
AMA1 RON2 block: inhibitors of Plasmodium falciparum AMA1-RON2 interaction. AlphaScreen AMA1-biotinylated RON2 peptide binding. Potency, µM (doses to about 58.2 µM), without a hit: at the top dose activity change, negative = inhibition, actives largely listed as inhibitors. actives 0.2% (n = 360,000). AID 720542;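 further: 0% = vehicle wells and -100% = peptide control; nearly all actives have a fitted effect of over 45% in size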
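AMA1 (3D7) with his tag at 25 nM final met compounds first, then biotinylated RON2 peptide at 25 nM; detection used donor plus acceptor beads, 10 µg/mL apiece, read by AlphaScreen after 30 min at room temperature.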
AmpC inh no detg: blocks E. coli AmpC beta-lactamase in detergent-free assay; Potency, µM (titrated, usually from 57.1 µM), for the others: at the top dose activity change, negative = inhibition, hits mostly inhibitors; AmpC nitrocefin hydrolysis, absorbance 480 nm, 0.0001% Triton; AID 485341; actives 0.52% (n = 330,000); P00811;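 further: plate controls were no compound for no effect and no enzyme for full effect; nearly all actives have a fitted effect of over 20% in size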
Target sequence (P00811 whole entry, looked up): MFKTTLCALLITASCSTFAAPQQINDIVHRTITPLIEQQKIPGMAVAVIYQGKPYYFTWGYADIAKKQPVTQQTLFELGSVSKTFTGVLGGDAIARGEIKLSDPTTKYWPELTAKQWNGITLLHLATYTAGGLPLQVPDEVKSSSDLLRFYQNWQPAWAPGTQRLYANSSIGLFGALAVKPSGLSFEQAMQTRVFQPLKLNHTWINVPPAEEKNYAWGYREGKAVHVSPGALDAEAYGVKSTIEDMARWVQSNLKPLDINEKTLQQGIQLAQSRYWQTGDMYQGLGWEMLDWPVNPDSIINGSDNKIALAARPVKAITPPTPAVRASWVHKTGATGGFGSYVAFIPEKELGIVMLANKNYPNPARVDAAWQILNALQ
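AmpC (5.3 nM in the dispensed reagent) in 20 mM phosphate pH 7.0 with 0.01% (detergent screen) or 0.0001% Triton X-100 was preincubated with compounds for 15 min at room temperature. Nitrocefin was then added from an 800 uM solution, and hydrolysis was followed at 480 nm.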
AmpC inh detg: blocks E. coli AmpC beta-lactamase in detergent assay; P00811; AmpC hydrolysis of nitrocefin, absorbance 480 nm, 0.01% Triton; Potency, µM (series often up to 114 µM), for inactives: at the highest dose activity change, negative = inhibition, actives largely listed as inhibitors; actives 0.041% (n = 370,000); AID 485294;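 further: 0% = no-compound wells and -100% = no-enzyme wells; nearly all actives have a fitted effect of over 25% in size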
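20 mM phosphate pH 7.0 + 0.01% (detergent screen) or 0.0001% Triton X-100; 5.3 nM AmpC reagent; cpd preinc 15 min RT; nitrocefin (800 uM stock) to start; A480 q20 s × 4 min; Activity was normalised to no-enzyme and no-compound control wells.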
MARV entry inh: Marburg virus entry inhibition. Marburg virus pseudotyped entry inhibition, cell reporter. Potency, µM (doses to about 37.8 µM), for the others: at the highest dose activity change, negative = inhibition, hits mostly inhibitors. actives 1.8% (n = 300,000). AID 540276; calls by dose curve; tested in HEK293 cells
Lassa entry inh: inhibitors of Lassa virus binding or cell entry. Lassa virus pseudotype entry inhibition, cell reporter. Potency, µM (series often up to 37.9 µM), without a hit: top-dose activity change, negative = inhibition, most hits filed as inhibitors. actives 1.2% (n = 300,000); calls by dose curve; tested in HEK293 cells; further: nearly all actives have a fitted effect of over 50% in size
The depositor's hits bear a star; ! = a repeat was not active; [ ] = another dose, or the depositor's remark. Compounds with a hit are over-represented: about 2.3% of the library has one in this group of screens. Unless noted, the call rests on the fitted dose curve; in most records, active means well fitted curve in the direction sought with a large enough effect; inconclusive means small, poorly fitted or top-dose-only effect, or another doubt; inactive means no such curve, though single readings can be large; an effect the other way counts as inactive or inconclusive. Unless noted, on the % scale 0 is the no-effect control and ±100 the full control effect; potency means the concentration at half of the fitted maximal effect.

`Cc1cc(C)n(Cc2ccc(C(=O)O)cc2)n1` gave AMA1 RON2 block -4.3%, AmpC inh no detg -13.7%, AmpC inh detg inconclusive, MARV entry inh 8.1% and Lassa entry inh 4.0%.
COc1ccc(-c2nnnn2C(C)C)cc1 was read as AMA1 RON2 block 14.6%, AmpC inh no detg 6.6%, AmpC inh detg -2.0%, MARV entry inh 14.0% and Lassa entry inh 4.7%.
COc1cc(C2C3=C(Nc4ncnn42)c2ccccc2CC3)cc(OC)c1OC (configuration not stated) was read as AMA1 RON2 block 4.6%, AmpC inh no detg 24.6%, AmpC inh detg 1.0%, MARV entry inh 0.731µM*! and Lassa entry inh inconclusive.
For COc1ccc(C(=O)Nc2ccc3c(c2)OCCO3)cc1 the results were AMA1 RON2 block 0.5%, AmpC inh no detg -23.3%, AmpC inh detg -3.7%, MARV entry inh 6.51µM* and Lassa entry inh 5.17µM*.
For C=CCN1C(=S)N=NC1c1ccccc1 (configuration not stated) the results were MARV entry inh 8.0%.
For COc1ccc(NC(=O)C(C)Sc2cc(-c3ccccc3)nc(C)n2)cc1Cl (configuration not stated) the results were AmpC inh detg 16.9%, MARV entry inh 6.1%[46.1 µM] and Lassa entry inh 0.1%[46.1 µM].
Cc1ccc(NC(=O)c2ccc(OCc3c(C)noc3C)cc2)cc1C was read as AMA1 RON2 block -5.8%, AmpC inh no detg -41.6%, MARV entry inh 10µM* and Lassa entry inh inconclusive.
For CN(C)c1cc(NC(=O)CN2CCCC2)c2ccccc2n1 the results were AMA1 RON2 block -26.4%, AmpC inh no detg -13.7%, AmpC inh detg 6.4%, MARV entry inh 10µM* and Lassa entry inh 5.9%[46.1 µM].
Screening CCCN1C(=O)C(Cc2nc3ccccc3c(=O)n2CC)c2cc(Br)ccc21 (configuration not stated) returned AmpC inh detg 20.9%, MARV entry inh -24.6%[46.1 µM] and Lassa entry inh -27.5%[46.1 µM].
O=C(/C=C/c1ccc([N+](=O)[O-])cc1)Nc1cccc(C(=O)Nc2ccccc2C(=O)O)c1 was read as AMA1 RON2 block -2.9%, AmpC inh no detg 35.5µM* and AmpC inh detg 4.8%.
`COC(=O)C(Cc1cc(Br)c(OC)c(Br)c1O)=NO` gave MARV entry inh -16.0%[14.2 µM].
`O=C(CC1C(=O)N(c2ccc(Cl)cc2)C(=S)N1CCc1ccncc1)Nc1ccc(F)cc1` (configuration not stated) gave AMA1 RON2 block -0.5%, AmpC inh no detg 35.5%, AmpC inh detg -8.9%, MARV entry inh inconclusive and Lassa entry inh 2.2%.
CCC[C@]12CCN3C(=O)N[C@@H](c4ccccc4)[C@](C(=O)OCC)(C1)[C@H]32 was read as MARV entry inh 8.8%[14.2 µM].
Cc1ccc(C(=O)O)cc1-c1ccc(/C=C2\SC(=O)N(CC(=O)Nc3ccccc3)C2=O)o1 was read as AMA1 RON2 block inconclusive, AmpC inh no detg -27.9%, AmpC inh detg 56.2µM*, MARV entry inh 22.2%[46.1 µM] and Lassa entry inh -4.3%.
Screening COc1ccc(OC)c(N(CC(=O)Nc2cccnc2)S(=O)(=O)c2ccc(OC)c(OC)c2)c1 returned AMA1 RON2 block -3.4%, AmpC inh no detg 42.3%, AmpC inh detg -10.3%, MARV entry inh 2.82µM*! and Lassa entry inh -1.0%.
Screening CCCCOc1ccc(CS[C@@H](CC(=O)O)C(=O)O)cc1 returned MARV entry inh 4.6%.
COc1ccccc1-c1c(C)nn2c(C)cc(C)nc12 was read as AMA1 RON2 block 1.0%, AmpC inh no detg 10µM* and AmpC inh detg inconclusive.
Screening O=c1cnn([C@@H]2O[C@H](CO)[C@@H](O)[C@H]2O)c(=O)[nH]1 returned AMA1 RON2 block 50.4%, AmpC inh no detg -5.3%, AmpC inh detg -12.1%, MARV entry inh inconclusive and Lassa entry inh 0.092µM*.
COc1ccc2ccccc2c1CNCc1ccc(C)cc1 was read as AMA1 RON2 block -21.5%, AmpC inh no detg 3.8%, AmpC inh detg -10.2%, MARV entry inh 10µM* and Lassa entry inh -5.9%[46.1 µM].
For COc1cccc(CNC(=O)c2c(C)nn(-c3cccc(C)c3)c2-n2cccc2)c1 the results were AmpC inh detg 2.8% and Lassa entry inh -5.0%[46.1 µM].
For CCOC(=O)NCc1ccc(Cl)c(Cl)c1 the results were AMA1 RON2 block -0.5%, AmpC inh no detg -19.5%, AmpC inh detg -11.5%, MARV entry inh inconclusive and Lassa entry inh -4.1%.
COc1ccc(-n2cc(-c3ccccc3)c3c(=O)[nH]cnc32)cc1 was read as AMA1 RON2 block inconclusive, AmpC inh no detg -9.5%, AmpC inh detg 1.9%, MARV entry inh inconclusive and Lassa entry inh 20.6µM*.
Screening Cc1cccc(C)c1Nc1nnc(SCC(=O)c2ccc3c(c2)NC(=O)CO3)s1 returned AMA1 RON2 block 10.8%, AmpC inh no detg 25.1µM*, AmpC inh detg -4.2%, MARV entry inh -16.4% and Lassa entry inh 13.8%.
Screening COc1ccc(-c2onc(C)c2C)cc1S(=O)(=O)Nc1cc(Cl)ccc1C returned AmpC inh detg 2.1% and Lassa entry inh inconclusive.
For O=C(N/N=C/c1cccnc1)c1cc(-c2ccccc2)nc2ccccc12 the results were AMA1 RON2 block 5.3%, AmpC inh no detg 1.0%, AmpC inh detg -13.4%, MARV entry inh 3.98µM* and Lassa entry inh -20.4%[46.1 µM].
Screening CN(C(=O)CSc1nnc(COc2ccccc2)o1)c1ccccc1 returned AmpC inh detg -10.8%, MARV entry inh inconclusive and Lassa entry inh -20.5%[46.1 µM].
For CN(C)c1ccc(C(=O)OCC(=O)NC2CCCCCC2)cc1 the results were AMA1 RON2 block 1.0%, AmpC inh no detg -2.7%, AmpC inh detg -14.4%, MARV entry inh inconclusive and Lassa entry inh inconclusive.
`Cc1ccc(S(=O)(=O)N2CCN(CCC#N)CC2)cc1` gave AMA1 RON2 block -1.9%, AmpC inh no detg -6.3%, AmpC inh detg 6.3%, MARV entry inh -23.1% and Lassa entry inh 17.6%.
Screening COc1ccc(-c2cc(C(F)(F)F)n3nc(C(=O)O)c(Cl)c3n2)cc1OC returned AmpC inh detg 0.7% and Lassa entry inh 11.9%[46.1 µM].
Screening CCOC(=O)CNC(=O)c1ccc2[nH]c3c(c2c1)CCCC3 returned AMA1 RON2 block -4.5%, AmpC inh no detg -23.1%, AmpC inh detg -5.7%, MARV entry inh inconclusive and Lassa entry inh 2.3%.
For CC(C)c1ccc(Nc2c(-c3ccccn3)nc3ccccn23)cc1 the results were AmpC inh detg 3.7%, MARV entry inh inconclusive and Lassa entry inh inconclusive.
